Experimental findings from PubChem BioAssay are described below.

Inconclusive results are not listed. Values without a mark were called inactive. The source made the active and inactive calls. Cut-off read from the data, not from the text of the source: active = fluorescence slope change above about 50%; inconclusive = mostly about 31% to 49%; inactive = weaker than that.

This test deals with ATP-dependent translocase ABCB1 (Homo sapiens) (UniProt P08183). Put plainly: P-glycoprotein substrate transport blockade – cell-based (AID 377). To be noted: MDR1-expressing cells, fluorescent substrate accumulation slope; hits give high values; concentration not given here.
ATP-dependent translocase ABCB1 (Homo sapiens), sequence (P08183 whole entry, looked up): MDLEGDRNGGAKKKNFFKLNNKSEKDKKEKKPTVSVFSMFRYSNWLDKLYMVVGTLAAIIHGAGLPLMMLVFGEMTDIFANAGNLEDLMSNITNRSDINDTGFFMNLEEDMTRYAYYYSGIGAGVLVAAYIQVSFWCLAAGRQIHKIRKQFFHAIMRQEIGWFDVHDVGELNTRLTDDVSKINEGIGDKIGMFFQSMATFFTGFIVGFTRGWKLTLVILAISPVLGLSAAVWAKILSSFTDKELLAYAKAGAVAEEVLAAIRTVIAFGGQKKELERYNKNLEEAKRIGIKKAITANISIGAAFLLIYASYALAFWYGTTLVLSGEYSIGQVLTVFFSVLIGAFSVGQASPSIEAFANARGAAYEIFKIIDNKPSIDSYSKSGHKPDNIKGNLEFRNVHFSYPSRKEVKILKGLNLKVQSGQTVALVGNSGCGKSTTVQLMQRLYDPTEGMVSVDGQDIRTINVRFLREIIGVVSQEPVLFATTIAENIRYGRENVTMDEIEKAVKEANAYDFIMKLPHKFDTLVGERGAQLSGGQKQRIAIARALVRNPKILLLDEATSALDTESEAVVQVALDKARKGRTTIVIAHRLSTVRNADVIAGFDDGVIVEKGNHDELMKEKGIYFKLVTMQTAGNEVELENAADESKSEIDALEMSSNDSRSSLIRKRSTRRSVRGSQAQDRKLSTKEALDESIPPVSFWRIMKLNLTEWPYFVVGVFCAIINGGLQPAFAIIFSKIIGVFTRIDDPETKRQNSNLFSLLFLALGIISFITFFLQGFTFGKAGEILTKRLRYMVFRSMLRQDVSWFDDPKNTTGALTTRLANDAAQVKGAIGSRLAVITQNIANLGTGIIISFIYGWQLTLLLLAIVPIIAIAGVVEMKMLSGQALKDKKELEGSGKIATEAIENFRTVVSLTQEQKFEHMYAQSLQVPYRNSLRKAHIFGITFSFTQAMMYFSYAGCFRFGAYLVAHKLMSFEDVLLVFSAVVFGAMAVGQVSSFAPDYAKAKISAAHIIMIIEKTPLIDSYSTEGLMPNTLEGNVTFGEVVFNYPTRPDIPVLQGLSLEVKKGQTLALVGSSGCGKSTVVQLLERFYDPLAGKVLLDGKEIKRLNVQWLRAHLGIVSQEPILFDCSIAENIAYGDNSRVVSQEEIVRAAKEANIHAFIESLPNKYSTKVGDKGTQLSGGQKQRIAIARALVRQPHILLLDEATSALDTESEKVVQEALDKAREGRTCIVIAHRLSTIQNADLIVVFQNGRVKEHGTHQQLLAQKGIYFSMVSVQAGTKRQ
With `C[C@@H]1C[C@H]2[C@@H]3C[C@H](F)C4=CC(=O)C=C[C@]4(C)[C@@]3(F)[C@@H](O)C[C@]2(C)[C@@]1(O)C(=O)CO`, the fluorescence slope change was 57.3% (active).

As for `COc1cc2c3cc1Oc1cc(ccc1O)C[C@@H]1c4c(cc(OC)c(O)c4Oc4ccc(cc4)C[C@@H]3N(C)CC2)CC[N+]1(C)C`, the fluorescence slope change is 8.4%.

In the case of `Cc1ccc(S(=O)(=O)NC(=O)NN2CC3CCCC3C2)cc1` (configuration not stated), the fluorescence slope change is 10.5%.

As to `C=CC(N)CCC(=O)O` (configuration not stated), the fluorescence slope change is 52.2% (active).

Take `CC1(C)O[C@@H]2C[C@H]3[C@@H]4CCC5=CC(=O)CC[C@]5(C)[C@@]4(F)[C@@H](O)C[C@]3(C)[C@]2(C(=O)CCl)O1`: the fluorescence slope change is 26.3%.

On to `O=C(c1ccc(F)cc1)C1CCN(CCn2c(=O)[nH]c3ccccc3c2=O)CC1`, for which the fluorescence slope change is -1%.

Take `CC[C@]12CCCN3CCc4c(n(c5ccccc45)[C@@](O)(C(=O)OC)C1)[C@@H]32`: the fluorescence slope change is 8.1%.

Regarding `CN1CCN(C(c2ccccc2)c2ccccc2)CC1`, the fluorescence slope change was 59.4% (active).

Regarding `CO[C@@]1(NC(=O)CSCC#N)C(=O)N2C(C(=O)O)=C(CSc3nnnn3C)CS[C@@H]21`, the fluorescence slope change was 20.3%.

In the case of `CCOC(=O)n1ccn(C)c1=S`, the fluorescence slope change was 99.3% (active).

As for `Cc1cc2c(C(C)C)c(O)c(O)c(C=O)c2c(O)c1-c1c(C)cc2c(C(C)C)c(O)c(O)c(C=O)c2c1O`, the fluorescence slope change was 93.5% (active).

Regarding `CC(=O)OC(C)C[N+](C)(C)C` (configuration not stated), the fluorescence slope change was -0.2%.

For `CCN(CC)Cc1cc(Nc2ccnc3cc(Cl)ccc23)ccc1O`, the fluorescence slope change was 54.8% (active).

For `COC(=O)[C@@H]1[C@H]2C[C@H]3c4[nH]c5ccccc5c4CCN3C[C@@H]2CC[C@@H]1O`, the fluorescence slope change was 52.6% (active).

As to `CC(C)NCC(O)COc1ccc(CCOCC2CC2)cc1` (configuration not stated), the fluorescence slope change is 1%.

For `Oc1cc(O)c2c(c1)O[C@H](c1ccc(O)c(O)c1)[C@H](O)C2`, the fluorescence slope change was -0.6%.

Regarding `Cc1scc2c1N(C(=O)CN1CCN(C)CC1)c1ccccc1NC2=O`, the fluorescence slope change is 65.1% (active).

`CCOC(=O)C1=C(C)NC(C)=C(C(=O)OC)C1c1cccc(Cl)c1Cl` (configuration not stated): the fluorescence slope change is 28.6%.

For the molecule `NC(N)=N/N=C/c1c(Cl)cccc1Cl`, the fluorescence slope change was 70.4% (active).

Consider `Nc1ccc(S(=O)(=O)Nc2ccc(Cl)nn2)cc1`, for which the fluorescence slope change was -13.4%.

As to `CN1CCC(=C2c3ccccc3C=Cc3ccccc32)CC1`, the fluorescence slope change is 178% (active).

In the case of `CN1CCCCC1CCN1c2ccccc2Sc2ccc(S(C)=O)cc21` (configuration not stated), the fluorescence slope change is 54.4% (active).
